Source: PubChem BioAssay (National Center for Advancing Translational Sciences (NCATS))
PLK1 PBD inh – PLK1 (human) polo-box domain binding inhibition. P53350. Plk1 PBD binding of FITC phosphopeptide, fluorescence polarization. Potency, µM, without a hit: max response, negative = inhibition, usual class: inhibitors. actives 2.8% (n = 360,000); also: series mostly up to about 57 µM; % is scaled to controls: 0 for no effect and ±100 for the full control effect; nearly all actives have a fitted effect of over 65% in size
USP1 inh – blocks the human USP1/UAF1 deubiquitinase complex; recombinant USP1/UAF1, Ub-Rhodamine cleavage fluorescence; Potency, µM (titrated, usually from 57.1 µM), inactives show at the top dose activity change, negative = inhibition, most hits filed as inhibitors; actives 0.23% (n = 390,000); also: % is scaled to controls: 0 for no effect and ±100 for the full control effect; nearly all actives have a fitted effect of over 60% in size
Target sequence (O94782 whole entry, looked up): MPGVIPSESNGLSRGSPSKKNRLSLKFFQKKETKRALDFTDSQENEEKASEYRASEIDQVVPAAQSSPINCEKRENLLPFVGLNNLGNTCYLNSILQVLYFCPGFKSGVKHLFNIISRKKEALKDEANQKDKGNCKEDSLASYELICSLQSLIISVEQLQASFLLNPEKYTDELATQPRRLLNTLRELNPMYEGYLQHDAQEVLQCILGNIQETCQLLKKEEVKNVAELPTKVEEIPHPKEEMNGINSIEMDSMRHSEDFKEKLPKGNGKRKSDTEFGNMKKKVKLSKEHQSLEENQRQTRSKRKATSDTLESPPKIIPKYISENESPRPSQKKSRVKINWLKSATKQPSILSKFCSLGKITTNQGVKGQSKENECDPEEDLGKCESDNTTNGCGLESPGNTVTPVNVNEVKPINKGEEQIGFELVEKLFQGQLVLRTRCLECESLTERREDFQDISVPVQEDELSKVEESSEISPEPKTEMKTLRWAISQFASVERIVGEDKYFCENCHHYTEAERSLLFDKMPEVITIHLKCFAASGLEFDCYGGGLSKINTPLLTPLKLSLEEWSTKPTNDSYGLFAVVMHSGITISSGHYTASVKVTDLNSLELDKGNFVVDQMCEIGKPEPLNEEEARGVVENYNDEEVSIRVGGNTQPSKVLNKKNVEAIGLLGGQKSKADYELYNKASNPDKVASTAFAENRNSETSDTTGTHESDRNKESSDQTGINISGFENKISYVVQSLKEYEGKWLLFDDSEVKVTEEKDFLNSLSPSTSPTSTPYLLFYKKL
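Step one: compound is pinned into 1nM USP1/UAF1 in HEPES pH 7.8 buffer with TCEP. Step two: 15 min room-temperature incubation. Step three: Ub-Rho (150nM final) starts cleavage, tracked by fluorescence over six one-minute reads.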
VDR inhibitor – inhibitors of human vitamin D receptor | P11473 | VDR-SRC2-3 peptide fluorescence polarization, 2 h | Potency, µM, inactives show max response, negative = inhibition, hits mostly inhibitors | actives 0.93% (n = 400,000) | AID 504847; also: % is scaled to controls: 0 for no effect and ±100 for the full control effect
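Fluorescence polarization assay of small-molecule disruption of VDR binding to coregulator peptide SRC2-3. Compounds and controls pin-transferred, then read after 2 h incubation at ambient room temperature.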
TSG101-PTAP inh – blocks PTAP/TSG101 interaction to inhibit HIV-1 budding | Q99816 | Fluorescence polarization, FITC-PTAP peptide / Tsg101 binding | Potency, µM (top dose mostly 115 µM), inactives show at the top dose activity change, negative = inhibition, usual class: inhibitors | 340,000 tested, under 10 active | AID 493005; active = well fitted inhibition curve with a large enough effect in the main read-out, with a control signal flat, not every such curve was filed as active; inconclusive = small, poorly fitted or top-dose-only effect, or effect the other way, or a change in a side signal; inactive = no such curve, though single readings can be large or run the other way; also: % of control where 0% means no effect
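Tsg101 binding domain (10 uM final) was mixed with compound and a FITC-labeled PTAP peptide (50 nM final) in HEPES pH 7.5 buffer with NaCl, Tween 20, EDTA and TCEP; fluorescence polarization was read after 20 min at r.t.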
KAT2A inh – inhibitors of human GCN5L2 histone acetyltransferase | GCN5L2 HAT assay, ThioGlo1 CoA-SH fluorescence | Potency, µM (doses to about 58.9 µM), without a hit: at the highest dose activity change, negative = inhibition, usual class: inhibitors | actives 0.21% (n = 390,000); also: % is scaled to controls: 0 for no effect and ±100 for the full control effect
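Titration-based screen in which CoA formation is detected via maleimide probe ThioGlo1 (50uM) turning fluorescent on thiol reaction; substrates H3(1-25) 75uM and acetyl-CoA 70uM, GCN5L2 20nM, 20 min incubation at room temperature.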
Numbers without * were called inactive; ? = inconclusive; . = not tested or not shown; ! = not active in a repeat. A selection: hits, their analogues and other compounds. The true share with any hit is near 3%. Unless noted, calls follow the shape of the dose curve; as a rule, active = well fitted curve in the direction sought with a large enough effect; inconclusive = small, poorly fitted or top-dose-only effect, or another doubt; inactive = no such curve, though single readings can be large; an effect the other way counts as inactive or inconclusive. Potency is read from the fitted curve at half-maximal effect.

SMILES | PLK1 PBD inh | USP1 inh | VDR inhibitor | TSG101-PTAP inh | KAT2A inh
COc1ccc2oc(C(=O)N3CCN(S(=O)(=O)c4c(C)c(C)cc(C)c4C)CC3)c(C)c2c1 | 0% | -26% | 2% | -5% | .
c1ccc(Nc2ccccn2)cc1 | 24µM* | -17% | ? | -1% | -8%
CC1Cc2ccccc2N1CC(=O)Nc1ccc(N2CCOCC2)cc1 (stereo unspecified) | -9% | -9% | -13% | -10% | 1%
CN(C)c1ccc(C(CNC(=O)Cc2ccc(Cl)cc2)N2CCOCC2)cc1 (stereo unspecified) | . | -11% | 13% | . | -7%
COc1ccc(NC(=O)CN(c2cc(C)cc(C)c2)S(=O)(=O)c2c(C)n[nH]c2C)cc1 | 30µM* | -6% | 89µM* | -4% | -4%
C/C(CC(=O)Nc1ccc(N(C)C)cc1)=N\NC(=O)c1ccc([N+](=O)[O-])cc1Cl | 21µM* | -11% | 79µM* | -1% | -11%
Cn1ncc2c(=S)[nH]c(=S)[nH]c21 | 27µM* | . | . | . | .
O=S(=O)(c1cccs1)N1CCN(S(=O)(=O)c2cccs2)CC1 | -4% | -17% | -12% | 0% | -2%
Cc1ccc(NC(=O)CN(C)C(=O)C(Sc2ccccc2)c2ccccc2)cc1 (stereo unspecified) | -1% | -16% | 6% | -2% | -10%
CC(C)(C)C(=O)OCc1nc(-c2ccc(C(F)(F)F)cc2)cs1 | ? | -13% | 9% | -4% | -3%
COc1cc(NCCCC(C)N)c2ncccc2c1 (stereo unspecified) | -19% | 5µM* | 45µM*! | -1% | -1%
CCCn1c(N)c(C(=O)CSc2ncc(C(F)(F)F)cc2Cl)c(=O)[nH]c1=O | ? | -3% | -15% | 2% | -6%
O=S(=O)(CS(=O)(=O)Oc1ccccc1)Oc1ccccc1 | 21µM* | -4% | -21% | -2% | .
CCN(CC)C(=O)CSc1nnc2nnc3cc(OC)ccc3n12 | 24µM* | ? | 3% | ? | -9%
COC/C=C/C1=CC2=CC(=O)C(C)(OC(=O)c3ccco3)C(=O)C2=CO1 (stereo unspecified) | . | . | ? | . | 0%
Cc1nnc(SCC2=C(C(=O)O)N3C(=O)C(NC(=O)Cn4nc(C(F)F)cc4C)C3SC2)s1 (stereo unspecified) | ? | -17% | -36% | 0% | -9%
COc1ccc(NC(=O)CS(=O)(=O)c2cccc(Cl)c2)cc1 | 21µM* | -15% | ? | 0% | 3%
CC(NC(=O)c1cnccn1)c1ccc(S(N)(=O)=O)cc1 (stereo unspecified) | 27µM* | -19% | -22% | -4% | -2%
COc1ccc(C(=O)Nc2nnc(C(F)(F)F)s2)cc1 | 27µM* | -10% | -24% | -10% | -4%
O=C(NCC1CCCO1)c1ccccc1NS(=O)(=O)c1ccc(F)cc1 (stereo unspecified) | 0% | -15% | 0% | -1% | 2%
CCOC(=O)C1=NOC(CNC(=O)C2=NOC(CNC(=O)c3c(-c4ccccc4Cl)noc3C)C2)C1 (stereo unspecified) | -2% | 2% | 15% | -2% | -2%
CCNC(=O)Nc1ccc(-n2nc(C)c(C(=O)OCC)c2C)nc1 | 15µM* | -15% | -23% | -4% | -18%
CN(C)c1ccc(-c2nc(-c3cccs3)c(-c3cccs3)[nH]2)cc1 | . | -28% | -3% | . | -20%
Cc1c(C(=O)N2CCN(c3ccccc3)CC2)sc2nc3n(c(=O)c12)CCC3 | -16% | -9% | -2% | -7% | -2%
CC(=O)N1Cc2ccccc2C(C)CC12CCCCC2 (stereo unspecified) | -9% | -11% | -16% | -2% | 2%
SMILES | PLK1 PBD inh | USP1 inh | VDR inhibitor | TSG101-PTAP inh | KAT2A inh
Cc1noc(C)c1NC(=O)Nc1ccc2c(c1)C(=O)N([C@H](C)CO)C[C@@H](C)[C@@H](CN(C)S(=O)(=O)c1cn(C)cn1)OCCCC[C@H](C)O2 | -15% | -33% | . | . | .
CC1Oc2ccccc2C=C1/C=N/Nc1ccc(C(=O)O)cc1 (stereo unspecified) | 24µM* | -32% | ? | -3% | -5%
CCOC(=O)c1c(C)[nH]c(C)c1S(=O)(=O)N1CCCC(C(=O)N2CCN(c3cccc(Cl)c3)CC2)C1 (stereo unspecified) | . | -26% | 10% | . | -3%
O=c1nc2s/c(=C\c3ccco3)c(=O)n2nc1Cc1ccc(F)cc1 | -23% | 3% | ? | 0% | ?
CCNC(=O)c1c(O)c2c([nH]c1=O)CCCC2 | 27µM* | -20% | ? | -3% | -2%
O=C(CN1CCOCC1)Nc1ccc2c(c1)CCC2 | 27µM* | -20% | ? | -2% | 21%
Cc1ccc(CNC(=O)CCCn2c(=O)c3ccccc3n(CC(=O)Nc3ccc(C)cc3)c2=O)cc1 | . | -22% | -2% | . | -4%
CCOc1ccc(NC(=O)CCc2c(C)nc3c4c(C)cc(C)nc4nn3c2C)cc1 | . | -12% | -9% | . | -3%
Cc1ccc(Cl)cc1NC(=O)Cn1cc2c(n1)CCCCC2 | . | 6% | 21% | . | 1%
CCN(CC)C(=O)CSc1nc2c(c(=O)n(C)c(=O)n2C)n1Cc1ccccc1 | . | -1% | -14% | . | -7%
COc1ccc(C(=O)N2CCC[C@@]3(CCN(c4ccccc4)C3)C2)cc1 | . | . | 56µM* | . | 2%
CN(C)c1ccc2cc(S(=O)(=O)O)cc(O)c2c1 | ? | ? | 50µM* | 2% | .
Cc1c(C)n(CC(O)CSc2ccccc2)c2ccccc12 (stereo unspecified) | 2.4µM* | . | . | . | .
CCOc1cc(C2NC(=O)CCC2[N+](=O)[O-])cc(Br)c1OC (stereo unspecified) | 27µM* | -5% | ? | 0% | 2%
O=C(c1cc2ccccc2o1)c1cccs1 | 24µM* | -5% | -9% | -5% | -3%
COc1ccc(N2C(=O)C(Cl)=C(Nc3c(C)n(C)n(-c4ccccc4)c3=O)C2=O)cc1 | 24µM* | -11% | ? | -1% | -9%
O=C(NCc1ccc(Cl)cc1)c1cccc(NC2=NC3CS(=O)(=O)CC3S2)c1 (stereo unspecified) | -2% | -24% | -2% | -5% | 28µM*
COc1ccc(NS(=O)(=O)c2ccc(NC(=S)NCC3CCCO3)cc2)cc1 (stereo unspecified) | -20% | -24% | -5% | -4% | -10%
O=Nc1c(O)ccc2cc(S(=O)(=O)O)ccc12 | -17% | ? | 79µM* | 0% | .
O=C(NCc1ccc(OC(F)(F)F)cc1)c1cccc2c1C(=O)c1ccc(N3CCCC3)cc1S2(=O)=O | 23% | 17% | -12% | ? | -10%
Cc1ccc(NC(=O)/C(C#N)=C/c2cc(C)n(-c3ccc(Br)cc3)c2C)cc1C | . | -12% | -13% | . | -4%
CC(=O)Nc1ccc(-c2ccnc3c2CC(C)(C(=O)Nc2cccc(OC(F)(F)F)c2)O3)cc1 (stereo unspecified) | -7% | . | . | . | .
